Most compounds without a hit are left out; they make up all but 6% or so of the library.
D1 antagonist = blocks dopamine activation of the human D1 receptor; HEK293 TREx D1 cells, calcium flux, dopamine EC80; hits give low values; activity change, negative = inhibition, % at 10 µM; hit rate 3.2% among 360,000; AID 504652; in the data active = activity change below about -30%; note: % is set by controls: 0 for no effect and ±100 for the full control effect
Target sequence (P21728 whole entry, looked up): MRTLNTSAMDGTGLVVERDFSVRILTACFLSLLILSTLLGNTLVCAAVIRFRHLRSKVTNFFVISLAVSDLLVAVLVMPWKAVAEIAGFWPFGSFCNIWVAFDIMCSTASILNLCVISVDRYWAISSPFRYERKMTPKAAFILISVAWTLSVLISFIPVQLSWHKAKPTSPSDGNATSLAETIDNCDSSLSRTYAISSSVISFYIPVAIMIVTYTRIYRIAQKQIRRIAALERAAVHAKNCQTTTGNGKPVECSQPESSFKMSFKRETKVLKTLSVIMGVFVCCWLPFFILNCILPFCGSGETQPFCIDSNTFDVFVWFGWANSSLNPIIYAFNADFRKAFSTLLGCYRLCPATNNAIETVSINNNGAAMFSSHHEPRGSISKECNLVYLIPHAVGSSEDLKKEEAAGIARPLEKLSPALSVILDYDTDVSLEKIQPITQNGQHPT
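Tetracycline-induced HEK293 T-REx cells with force-coupled D1 receptor were loaded with a no-wash calcium dye. Compound was added after a 10 s baseline and read kinetically for 180 s; EC80 dopamine was then added and calcium flux followed another 180 s.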
D3 ag = activates the human D3 dopamine receptor; P35462; D3R DiscoveRx beta-arrestin cells, luminescence, 90 min; max activation, %; hit rate 0.58% among 410,000; in the data active = max activation above about 30%; note: 0% is about no effect
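Cells at 1500/well, incubated overnight, then treated with pinned compounds (dopamine as control) for 90 min at 37 degrees C. DiscoveRx reagent added for 30 - 60 minutes at room temperature; luminescence read.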
D3 antag = antagonists of human D3 dopamine receptor; P35462; D3R cells, DiscoveRx beta-arrestin luminescence, antagonist mode; hits give low values; max response, negative = inhibition, %; hit rate 2.5% among 360,000; AID 652054; in the data active = max response below about -50%; inconclusive = no clear call, values can overlap the other calls; note: % is set by controls: 0 for no effect and ±100 for the full control effect
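Cells plated overnight at 1500 cells/well, then exposed to library compounds with dopamine controls for 90 minutes at 37 degrees C. DiscoveRx reagent added for 30–60 minutes at room temperature; luminescence read, quantitative HTS format.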
D1 agonist = agonists of human D1 dopamine receptor; HEK293 T-REx D1 cells, calcium flux, agonist mode; activation, % at 2 µM; hit rate 1% among 360,000; in the data active = activation above about 30%; note: 0% is about no effect
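Tetracycline-induced HEK293 TREx D1 cells, force-coupled to calcium signalling, were dye-loaded with a no-wash calcium kit. Compound was pin-added after a 10 s baseline. Fluorescence was read kinetically at 1 cycle/s for 180 s, with calcium rises flagged as agonism.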
D1 potentiator = enhances dopamine response at the human D1 receptor; potentiation, % at 10 µM; P21728; hit rate 0.036% among 360,000; HEK293 TREx D1 cells, calcium flux, dopamine EC20 potentiation; in the data active = potentiation above about 30%; note: 0% is about no effect
Chronic BCR inh = chronic active BCR signaling inhibition; ABC-DLBCL IkBa-CBG/CBR reporter, luminescence ratio, 4 h; hit rate 0.05% among 340,000; Potency, µM (series often up to 46.1 µM), inactives show at the top dose activity change, negative = inhibition, most hits filed as inhibitors; AID 493014; active = well fitted inhibition curve with a large enough effect in the signal ratio, with a control signal flat, not every such curve was filed as active; inconclusive = small, poorly fitted or top-dose-only effect, or effect the other way, or a change in a side signal; the % refers to the signal ratio;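 note: potency is the fitted concentration of half-maximal effect; plate controls were basal doxycycline-induced cells for no effect and cells given 10 µM MG132 for full effect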
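TMD8 ABC-DLBCL cells carrying doxycycline-inducible green luciferase fused to IkappaBalpha plus unfused red luciferase were exposed to compounds (up to 46 uM) for 4 hrs at 37C. Activity came from the overlap-corrected green/red luminescence ratio.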
Numbers without * were called inactive; ? = inconclusive; · = not tested or not shown.

SMILES	D1 antagonist	D3 ag	D3 antag	D1 agonist	D1 potentiator	Chronic BCR inh
COc1cc(-c2noc(-c3ccc(NC4CCCCC4)c([N+](=O)[O-])c3)n2)cc(OC)c1OC	-5	3	·	12	-2	·
COc1ccc(NC(=O)NNC(=O)COc2ccc3cc(Br)ccc3c2)c(OC)c1	-32*	1	29	5	-1	3%
CN(C)c1nc(C=C(C#N)C#N)c(Cl)n1-c1ccc(F)cc1	-9	-19	-64*	0	-1	?
O=C1CCN2C=Nc3cccc4ccc1c2c34	-1	12	35	170*	-4	-11%
CCN(CCCNC(=O)c1cc2c(=O)n(C)c3ccccc3c2s1)Cc1ccccc1	-36*	-11	·	-1	-2	·
O=C(NC1CCCc2ccccc21)c1ccc(=O)[nH]c1 (stereo not given)	-39*	2	-11	1	-2	-8%
COc1ccc(-c2nc3scc(CCNC(=O)Cc4ccc(F)cc4)n3n2)cc1	6	2	·	-2	-3	·
Nc1[nH]nc2nc3ccccc3cc12	11	4	7	0	0	?
CC(NC(=O)Cn1ncc2c3ccccc3n(Cc3ccc(F)cc3)c2c1=O)c1ccccc1 (stereo not given)	1	-1	·	6	-3	·
O=C(Cn1cc(S(=O)(=O)Cc2ccc(F)cc2)c2ccccc21)NCc1ccccc1Cl	-22	-21	·	36*	1	·
Cc1ccccc1NC(=O)Cc1nc(COC(=O)c2ncc(Cl)c(Cl)c2Cl)cs1	·	-5	-8	·	·	·
O=C(CCn1cncn1)N1CCCC(N2CCN(c3cccc(C(F)(F)F)c3)CC2)C1 (stereo not given)	-44*	7	2	0	-4	-5%
CC(=O)NC(c1ccco1)c1cc(Cl)c2cccnc2c1O (stereo not given)	-11	·	·	-1	-7	-7%
CN1CCCN(C(c2ccccc2)c2ccc(Cl)cc2)CC1 (stereo not given)	-17	-85	-113*	40*	-4	?
CC1CCc2sc(C(=O)NC3CCN(Cc4ccccc4)CC3)cc2C1 (stereo not given)	-16	-19	-95*	37*	·	0%
COc1cccc(C(=O)Nc2ccc3nc(SCC(=O)N4CCc5ccccc54)sc3c2)c1	-38*	0	·	8	-2	·
COCCCNC(=O)c1ccc2c3c(onc13)-c1ccccc1C2=O	18	-29	?	3	0	?
CCCCCCOC(=O)c1ccc(NC(=O)c2cc(OC)c(OC)c(OC)c2Br)cc1	·	-2	?	46*	1	17%
Cc1cccc(OCC(=O)NCc2cc(C)nc3ccccc23)c1	-34*	-4	-8	13	-6	?
CC(C)Nc1ccc(-c2nc(-c3ccncc3)no2)cc1[N+](=O)[O-]	-7	8	·	9	-2	·
C/C=C/c1ccc(OCCCCOc2ccc(OC)cc2)c(OC)c1	-1	2	-1	5	-4	-5%
CCCN(CC(=O)Nc1ccccc1C)C(=O)c1ccc(COc2ccccc2)cc1	-42*	4	-19	11	-1	1%
COc1cc(NC(=O)N2CCNC2=O)cc(C(=O)Nc2cccc(C(F)(F)F)c2)c1	1	0	-16	1	-3	18µM*
Nc1nc(NC(=O)c2cccc(S(=O)(=O)N3CCCCCC3)c2)nc(-c2ccccc2)n1	-6	34*	-18	1	3	6%
CCCSCCCNC(=O)c1cc2n(n1)CCCN(Cc1ccc(C)cc1)C2=O	-8	2	·	56*	0	·
SMILES	D1 antagonist	D3 ag	D3 antag	D1 agonist	D1 potentiator	Chronic BCR inh
c1ccc2c(c1)CC(N1CCCCC1)c1ccccc1N2 (stereo not given)	-6	-10	-4	0	-4	-3%
CCN(CC)S(=O)(=O)c1ccc(Cl)c(C(=O)OC2CC(C)OC2=O)c1 (stereo not given)	2	32*	12	1	-7	-9%
C[C@H](NC(=O)[C@H](Cc1ccccc1)n1c(=O)[nH]c2ccccc2c1=O)C(=O)N1CCC(C(=O)O)CC1	3	36*	-6	1	0	10%
Cc1nnc(SC(C)C(=O)Nc2ccc(Cl)cn2)n1Cc1ccccc1 (stereo not given)	30	-23	?	2	0	2%
COc1cccc(CNC(=O)CSc2n[nH]c(-c3ccccc3Cl)n2)c1OC	-4	-7	·	3	-3	·
CCCC(=O)N(C1CC(C)C(C#N)(C#N)C1(C#N)C#N)N(C)C (stereo not given)	-36*	-8	-62*	6	-15	?
CCN(Cc1ccccc1)S(=O)(=O)c1ccc(F)c(C(=O)Nc2cc(C)ccc2OC)c1	-12	-2	·	4	-2	8%
COc1ccc(CCNc2ncnc3c2oc2ccccc23)cc1OC	-69*	22	12	13	-15	?
O=C(CCC(=O)N1CCSc2ccccc21)Nc1cccc(F)c1	-31*	-5	1	4	-2	24%
O=C(/C=C/NNC(=O)c1ccc(Cl)cc1)c1ccccc1	-5	-5	-12	0	-7	?
COC(=O)c1sc2ccccc2c1NC(=O)c1ccc(S(=O)(=O)N2CCCCC2)cc1	-7	38*	7	1	0	6%
CC(C)CNc1nc(Oc2ccc(=O)n(-c3ccccc3)n2)nc(N2CCOCC2)n1	-23	1	20	1	-4	-12%
COc1ccc(C(=O)N2CCC2(C)C(=O)NC(C)C)cc1OC (stereo not given)	·	0	11	·	·	·
COc1ccc(CCNC(=O)c2ccc3c(c2)S(=O)(=O)N=C2CCCCCN23)cc1OC	·	3	-1	·	·	·
Cc1ccc(CNC(=O)CSc2nnc(C)c3c(C)n(-c4ccccc4)nc23)cc1	11	-12	·	1	1	·
COc1ccc(CCN(C)c2ccc(S(=O)(=O)N3CCCC3)cc2[N+](=O)[O-])cc1OC	4	-5	-1	2	-2	-14%
CCOC(=O)CC1C(=O)NCCN1c1nc2c(C)cccn2c(=O)c1/C=C1\SC(=S)N(CC(C)C)C1=O (stereo not given)	-15	·	·	111*	-5	7%
COc1cc(CC(=O)OCC(=O)NCC(C)C)cc(OC)c1OC	-33*	10	-1	9	-3	-3%
O=S(=O)(NCC1CCCO1)c1cccc(C(F)(F)F)c1 (stereo not given)	-46*	-3	-17	4	-4	-11%
CCCNC(=O)c1ccccc1NC(=O)c1ccccc1SC	10	-2	-13	0	-11	-17%
CCCOc1ccc(CN(C(=O)Cc2coc3ccc(CC)cc23)C2CCS(=O)(=O)C2)cc1 (stereo not given)	8	9	·	11	2	·
